TDP1 cell noCPT: qHTS for Inhibitors of human tyrosyl-DNA phosphodiesterase 1 (TDP1): qHTS in cells in absence of CPT; AID 686978, 2013; 420,000 tested, 15% active; DT40 Tdp1-/- hTDP1 cells, no CPT, ATP luminescence, 48 h; Potency, µM (highest dose often 46.2 µM), for the others: at the highest dose activity change, negative = growth inhibition, usual class: inhibitors; also: potency is read from the fitted curve at half-maximal effect; % is scaled to controls: 0 for no effect and ±100 for the full control effect; nearly all actives have a fitted effect of over 55% in size
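Growth of hTDP1-complemented DT40 Tdp1-knockout cells is measured by ATP luminescence after at least 48 hr compound exposure at 37 °C, with DMSO substituting for the 20 nM CPT used in the parallel screen.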
IL-1B inflam inh: inhibitors of inflammasome signaling (IL-1 beta secretion); THP-1 LPS/ATP IL-1B secretion, AlphaLISA, 16 h; active compounds read low; activity change, % at 57.5 µM; 360,000 tested, 4.7% active; AID 743279; in the data active = activity change below about -50%; inconclusive = mostly about -30% to -49%; also: % is scaled to controls: 0 for no effect and ±100 for the full control effect
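Secreted IL-1B measured by AlphaLISA bead assay after 16 h compound exposure of THP-1 cells; compounds (final up to 57.5 uM) added 1 h before LPS (250 ng/mL) and ATP (1.25 mM) stimulation; lower signal means less secretion.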
TDP1 block: TDP1 (human) enzyme inhibition | 350,000 tested, 0.28% active | recombinant TDP1, AlphaScreen DNA substrate cleavage | Potency, µM (titrated, usually from 130 µM), inactives show top-dose activity change, negative = inhibition, usual class: inhibitors; also: potency is read from the fitted curve at half-maximal effect; % is scaled to controls: 0 for no effect and ±100 for the full control effect; nearly all actives have a fitted effect of over 40% in size
Target sequence (Q9NUW8 whole entry, looked up): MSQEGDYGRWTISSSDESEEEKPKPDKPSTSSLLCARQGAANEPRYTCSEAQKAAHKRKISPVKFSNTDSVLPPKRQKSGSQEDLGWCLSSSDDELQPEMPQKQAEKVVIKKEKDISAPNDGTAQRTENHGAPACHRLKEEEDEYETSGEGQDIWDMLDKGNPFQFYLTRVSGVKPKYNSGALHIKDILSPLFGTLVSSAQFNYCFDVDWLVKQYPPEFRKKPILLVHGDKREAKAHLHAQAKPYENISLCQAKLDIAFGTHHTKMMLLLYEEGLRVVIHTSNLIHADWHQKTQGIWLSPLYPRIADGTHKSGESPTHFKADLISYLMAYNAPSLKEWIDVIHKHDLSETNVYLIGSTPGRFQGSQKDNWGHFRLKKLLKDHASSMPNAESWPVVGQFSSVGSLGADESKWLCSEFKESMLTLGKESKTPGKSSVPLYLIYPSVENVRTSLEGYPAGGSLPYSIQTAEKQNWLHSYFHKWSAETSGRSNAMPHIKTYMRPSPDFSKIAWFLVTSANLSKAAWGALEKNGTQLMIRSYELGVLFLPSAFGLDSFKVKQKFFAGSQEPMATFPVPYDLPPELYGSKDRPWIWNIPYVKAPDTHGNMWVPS
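Recombinant human Tdp1 (E. coli-expressed, 1 nM final) preincubated with compounds 15 min at room temperature, then 5'-biotin/3'-phosphotyrosine-FITC DNA substrate (15 nM final) added for 5 min. AlphaScreen beads (10 ug/ml final) added 10 min; cleavage lowers signal.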
DT40 TDP1 CPT: DT40-hTDP1 cell growth loss with CPT; chicken DT40 Tdp1-/-;hTDP1 cells + 20 nM CPT, ATP luminescence, 48 h; Potency, µM (series often up to 46.2 µM), without a hit: top-dose activity change, negative = growth inhibition, usual class: inhibitors; 420,000 tested, 12% active; AID 686979; also: potency is read from the fitted curve at half-maximal effect; % is scaled to controls: 0 for no effect and ±100 for the full control effect; nearly all actives have a fitted effect of over 55% in size
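Chicken DT40 Tdp1-/- cells complemented with human TDP1, 400 cells/well, exposed to compounds plus 20 nM camptothecin for at least 48 h at 37 C; viability read as ATP content by CellTiter-Glo luminescence.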
HepG2 viability: counter-screen for TGF-b inhibitors: cytotoxicity in HepG2 cells. HepG2 CAGA-GFP viability, ATP luminescence, 18 h. Potency, µM (highest dose often 46.1 µM), without a hit: top-dose activity change, negative = cytotoxicity, usual class: cytotoxic. 410,000 tested, 0.76% active. AID 588856; also: potency is read from the fitted curve at half-maximal effect
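CellTiter-Glo luminescence gave cytotoxicity after 18 hours at 37 degrees C. The cells were HepG2 CAGA-GFP in 1% FBS DMEM, stimulated with 500 pg/mL TGF-beta after compound addition. %Activity was normalised to no-cell wells (complete cell-killing) and DMSO (no toxicity), and curves were fitted and classified.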
TGFb SMAD3 inh: TGF-b pathway inhibition; 410,000 tested, 1.2% active; Potency, µM (titrated, usually from 46.1 µM), for the others: at the top dose activity, negative = inhibition, hits mostly inhibitors; HepG2 CAGA-GFP TGF-b/SMAD3 reporter, GFP fluorescence, 18 h; TGF-beta stimulated, 500 pg/mL final; also: potency is read from the fitted curve at half-maximal effect; % is scaled to controls: 0 for no effect and ±100 for the full control effect; nearly all actives have a fitted effect of over 65% in size
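Per well, imaged GFP fluorescence of HEPG2 CAGA-GFP cells gives the signal; cells get compound, then TGF-beta (500 pg/mL final), 18 h at 37 degrees C; %Activity versus -TGF-beta and +DMSO controls.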
Starred values were filed as active, the others as inactive; ? = inconclusive; nt = no result shown; [ ] = remark or other dose. A selection: hits, their analogues and other compounds. The true share with any hit is near 19%. Unless noted, calls follow the shape of the dose curve; as a rule, active = well fitted curve in the direction sought with a large enough effect; inconclusive = small, poorly fitted or top-dose-only effect, or another doubt; inactive = no such curve, though single readings can be large; an effect the other way counts as inactive or inconclusive.

SMILES	TDP1 cell noCPT	IL-1B inflam inh	TDP1 block	DT40 TDP1 CPT	HepG2 viability	TGFb SMAD3 inh
CSCCOC(=O)c1[nH]c2c(c1C)C(=O)CC(c1ccco1)C2 (stereo not given)	0.82µM*	53	13µM*	0.73µM*	-12%	?
Cc1ccc(C)c(N(C(=O)CCC(=O)Nc2cc(C)on2)C(C(=O)NC2CCCC2)c2ccco2)c1 (stereo not given)	23µM*	-6	4%	16µM*	23%	0%
O=C(c1ccc(S(=O)(=O)Cc2ccccc2F)c([N+](=O)[O-])c1)N1CCCCCC1	23µM*	-79*	2%	?	1%	?
N#C/C(=C\c1ccc(OCc2ccccc2)cc1)C(N)=O	23µM*	-14	8%	?	-5%	-2%
COC(C(=O)Nc1ccnn1C1CCN(Cc2cnn(C(C)C)c2)CC1)c1ccccc1 (stereo not given)	22%	-4	3%	-17%	0%	1%
COc1ccc(C(=O)C2CCCN(C(=O)c3cccc(N4CCCC4=O)c3)C2)cc1OC (stereo not given)	-3%	-14	nt	-4%	13%	3%
Cc1ccc(OCC(=O)Nc2nc(-c3ccccn3)cs2)c(C)c1	?	45	0%	?	-13%	-25%
COc1cc(CNc2ccc(N3CCCC3)cc2)cc(Cl)c1OC	2.6µM*	?	0%	2.3µM*	-16%	?
O=C(NCCc1ccccc1)c1ccc(-c2ccccc2C(F)(F)F)o1	?	-59*	nt	9.2µM*	-28%	?
COc1ccc(OCCN2CCC(C(=O)NC(c3ccc(F)cc3)c3ccc4ccccc4n3)CC2)cc1 (stereo not given)	18µM*	-50*	nt	29µM*	11µM*	20µM*
CC1(c2cc([N+](=O)[O-])cc([N+](=O)[O-])c2)CC(C)(C)N(C(=O)c2ccccc2)c2ccccc21 (stereo not given)	16µM*	0	9%	23µM*	3%	?
Cc1ccc(C)c(Cn2c3ccccc3c3cnn(CC(=O)NC4CCC(C)CC4)c(=O)c32)c1 (stereo not given)	13µM*	nt	3%	10µM*	-7%	5%
COc1ccc2c(c1)CC/C(=C\c1ccc(OC)c(Cn3nc(C)cc3C)c1)C2=O	18µM*	13	nt	16µM*	-41%	-10%
CNC(=O)COC(=O)c1ccccc1C(=O)c1ccc(Cl)c([N+](=O)[O-])c1	?	-107*	6%	?	-15%	-24%
Cc1cccc(N(C)C(=O)c2cc(S(=O)(=O)N3CCCC3)cn2C)c1	-27%	-9	4%	0%	-3%	?
CCNc1ncc2nc(-c3ccc(OC)cc3)c(=O)n(CCOC)c2n1	6%	nt	nt	4%	nt	nt
CCOC(=O)c1c(NC(=O)COC(=O)c2ccc([N+](=O)[O-])cc2)sc(C(=O)N(C)C)c1C	-3%	-5	2%	17%	0%	0%
O=C(CSc1ncnc2[nH]ncc12)Nc1cccc(Oc2ccccc2)c1	?	-90*	8%	?	-13%	-2%
COc1ccc(C2c3ccc(O)cc3Oc3ncn(CCN4CCOCC4)c(=N)c32)cc1 (stereo not given)	-21%	?	nt	?	-20%	-14%
Cc1ccccc1NC(=S)N(Cc1cccnc1)Cc1ccco1	-18%	8	3%	15%	-18%	6%
CCOc1ccc(N(CC)S(=O)(=O)N2CCCC(C(=O)Nc3ccc(OC)c(OC)c3)C2)cc1 (stereo not given)	?	nt	3%	?	-22%	-26%
Cc1ccc(C(=O)NCCc2nnc3ccc(SCC(=O)N4CCCCC4)nn23)cc1	-15%	0	3%	-9%	16%	3%
Cc1nc(C)c(C(=O)Nc2ccccc2)s1	-20%	-17	0%	-1%	-5%	7%
COc1ccc(C(CNC(=O)CNC(=O)c2cccc(F)c2)N2CCOCC2)cc1 (stereo not given)	-7%	-6	nt	6%	-1%	1%

Source: PubChem
